Among the data in ChEMBL document CHEMBL1961873, “Compounds: GSK PKIS; Assays: Nanosyn kinase panel” (2012) are inhibition values, retold here.

In experiment [1] the target is Mitogen-activated protein kinase 3 (Homo sapiens) (UniProt P27361). The conditions noted are these: at 1 µM.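 Also: values are mean percent inhibition of MAPK3.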
For experiment [2], the target named is SRSF protein kinase 3 (Homo sapiens) (UniProt Q9UPE1). To be noted: at 0.1 µM.
For experiment [3] the target is unchanged. To be noted: at 1 µM.
For experiment [4], the target named is Mitogen-activated protein kinase 14 (Homo sapiens) (UniProt Q16539). The conditions noted are these: at 0.1 µM.
Mitogen-activated protein kinase 14 (Homo sapiens), sequence (Q16539 whole entry): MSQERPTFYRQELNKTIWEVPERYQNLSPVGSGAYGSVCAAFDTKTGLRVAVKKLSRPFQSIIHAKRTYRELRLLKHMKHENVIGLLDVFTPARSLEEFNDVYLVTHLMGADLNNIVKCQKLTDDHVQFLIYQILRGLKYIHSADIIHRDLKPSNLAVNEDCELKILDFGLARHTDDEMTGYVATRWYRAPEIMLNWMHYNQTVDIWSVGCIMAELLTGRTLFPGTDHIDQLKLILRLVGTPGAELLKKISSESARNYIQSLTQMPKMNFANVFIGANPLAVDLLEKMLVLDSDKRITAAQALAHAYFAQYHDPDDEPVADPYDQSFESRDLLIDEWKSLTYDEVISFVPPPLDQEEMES
Experiment [5] shares this target. To be noted: at 1 µM.
The target in experiment [6] is Mitogen-activated protein kinase 11 (Homo sapiens) (UniProt Q15759). The conditions noted are these: at 0.1 µM.
Mitogen-activated protein kinase 11 (Homo sapiens), sequence (Q15759 whole entry): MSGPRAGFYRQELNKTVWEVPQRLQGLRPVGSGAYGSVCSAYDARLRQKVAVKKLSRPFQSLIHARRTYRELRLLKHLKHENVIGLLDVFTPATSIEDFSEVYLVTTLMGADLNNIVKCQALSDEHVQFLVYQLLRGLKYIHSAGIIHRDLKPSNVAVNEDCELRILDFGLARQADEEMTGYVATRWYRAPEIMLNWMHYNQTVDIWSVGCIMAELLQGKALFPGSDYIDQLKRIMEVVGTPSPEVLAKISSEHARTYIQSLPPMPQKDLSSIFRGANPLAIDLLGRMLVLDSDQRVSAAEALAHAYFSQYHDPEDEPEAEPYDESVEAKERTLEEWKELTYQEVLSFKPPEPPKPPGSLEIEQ
Experiment [7] shares this target. The conditions noted are these: at 1 µM.
The target in experiment [8] is T1, Mitogen-activated protein kinase 13 (Homo sapiens) (UniProt O15264).
T1 sequence (whole entry): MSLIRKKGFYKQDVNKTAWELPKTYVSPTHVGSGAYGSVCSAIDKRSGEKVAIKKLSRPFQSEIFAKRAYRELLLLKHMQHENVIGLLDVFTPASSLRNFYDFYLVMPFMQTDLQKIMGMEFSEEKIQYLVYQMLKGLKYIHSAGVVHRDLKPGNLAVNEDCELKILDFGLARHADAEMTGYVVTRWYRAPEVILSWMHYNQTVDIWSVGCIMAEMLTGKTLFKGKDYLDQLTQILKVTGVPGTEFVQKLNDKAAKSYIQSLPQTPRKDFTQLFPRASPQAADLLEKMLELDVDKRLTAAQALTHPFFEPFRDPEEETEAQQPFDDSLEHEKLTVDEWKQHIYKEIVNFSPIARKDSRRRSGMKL
The conditions noted are these: at 0.1 µM.

Experiment [9] deals with T1, Mitogen-activated protein kinase 13 (Homo sapiens). The conditions noted are these: at 1 µM.
Experiment [10] has as its target T2, Mitogen-activated protein kinase 12 (Homo sapiens) (UniProt P53778).
T2 sequence (whole entry): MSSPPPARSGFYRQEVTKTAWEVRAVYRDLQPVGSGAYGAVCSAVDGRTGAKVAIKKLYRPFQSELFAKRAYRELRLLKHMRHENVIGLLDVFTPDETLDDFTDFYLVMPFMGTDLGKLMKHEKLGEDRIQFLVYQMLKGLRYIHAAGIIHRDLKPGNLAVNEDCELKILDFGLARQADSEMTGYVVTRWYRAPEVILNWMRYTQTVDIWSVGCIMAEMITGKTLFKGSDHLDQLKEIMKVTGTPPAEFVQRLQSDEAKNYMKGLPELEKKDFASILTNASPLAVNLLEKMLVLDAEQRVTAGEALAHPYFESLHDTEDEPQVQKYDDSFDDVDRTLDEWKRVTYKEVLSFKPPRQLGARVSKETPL
The conditions noted are these: at 0.1 µM.

Experiment [11] has as its target T2, Mitogen-activated protein kinase 12 (Homo sapiens). The conditions noted are these: at 1 µM.
The target in experiment [12] is SRSF protein kinase 1 (Homo sapiens) (UniProt Q96SB4). The conditions noted are these: at 0.1 µM.
SRSF protein kinase 1 (Homo sapiens), sequence (Q96SB4 whole entry): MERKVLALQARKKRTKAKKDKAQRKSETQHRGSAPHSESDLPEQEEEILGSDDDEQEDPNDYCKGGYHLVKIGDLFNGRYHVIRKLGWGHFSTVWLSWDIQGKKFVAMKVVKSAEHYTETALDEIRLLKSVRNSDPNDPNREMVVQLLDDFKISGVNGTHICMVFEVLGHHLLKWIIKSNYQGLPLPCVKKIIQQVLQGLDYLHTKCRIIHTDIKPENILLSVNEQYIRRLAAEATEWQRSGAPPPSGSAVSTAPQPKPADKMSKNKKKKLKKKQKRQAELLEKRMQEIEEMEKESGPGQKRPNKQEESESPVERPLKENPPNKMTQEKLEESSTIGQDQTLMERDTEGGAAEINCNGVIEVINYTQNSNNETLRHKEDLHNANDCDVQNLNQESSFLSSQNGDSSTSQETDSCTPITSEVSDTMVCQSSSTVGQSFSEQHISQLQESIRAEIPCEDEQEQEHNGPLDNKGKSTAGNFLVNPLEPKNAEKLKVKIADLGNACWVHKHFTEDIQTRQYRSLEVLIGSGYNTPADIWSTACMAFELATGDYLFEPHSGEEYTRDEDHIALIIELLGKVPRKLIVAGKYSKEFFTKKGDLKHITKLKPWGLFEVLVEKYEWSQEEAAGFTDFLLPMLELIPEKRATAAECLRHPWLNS
The target is the same in experiment [13]. The conditions noted are these: at 1 µM.
Experiment [14] concerns the target Phosphatidylinositol 4,5-bisphosphate 3-kinase catalytic subunit alpha isoform (Homo sapiens) (UniProt P42336). The conditions noted are these: at 0.1 µM.
For experiment [15] the target is unchanged. The conditions noted are these: at 1 µM.
Experiment [16] concerns the target T3, Phosphatidylinositol 4,5-bisphosphate 3-kinase catalytic subunit delta isoform (Homo sapiens) (UniProt O00329).
T3 sequence (whole entry): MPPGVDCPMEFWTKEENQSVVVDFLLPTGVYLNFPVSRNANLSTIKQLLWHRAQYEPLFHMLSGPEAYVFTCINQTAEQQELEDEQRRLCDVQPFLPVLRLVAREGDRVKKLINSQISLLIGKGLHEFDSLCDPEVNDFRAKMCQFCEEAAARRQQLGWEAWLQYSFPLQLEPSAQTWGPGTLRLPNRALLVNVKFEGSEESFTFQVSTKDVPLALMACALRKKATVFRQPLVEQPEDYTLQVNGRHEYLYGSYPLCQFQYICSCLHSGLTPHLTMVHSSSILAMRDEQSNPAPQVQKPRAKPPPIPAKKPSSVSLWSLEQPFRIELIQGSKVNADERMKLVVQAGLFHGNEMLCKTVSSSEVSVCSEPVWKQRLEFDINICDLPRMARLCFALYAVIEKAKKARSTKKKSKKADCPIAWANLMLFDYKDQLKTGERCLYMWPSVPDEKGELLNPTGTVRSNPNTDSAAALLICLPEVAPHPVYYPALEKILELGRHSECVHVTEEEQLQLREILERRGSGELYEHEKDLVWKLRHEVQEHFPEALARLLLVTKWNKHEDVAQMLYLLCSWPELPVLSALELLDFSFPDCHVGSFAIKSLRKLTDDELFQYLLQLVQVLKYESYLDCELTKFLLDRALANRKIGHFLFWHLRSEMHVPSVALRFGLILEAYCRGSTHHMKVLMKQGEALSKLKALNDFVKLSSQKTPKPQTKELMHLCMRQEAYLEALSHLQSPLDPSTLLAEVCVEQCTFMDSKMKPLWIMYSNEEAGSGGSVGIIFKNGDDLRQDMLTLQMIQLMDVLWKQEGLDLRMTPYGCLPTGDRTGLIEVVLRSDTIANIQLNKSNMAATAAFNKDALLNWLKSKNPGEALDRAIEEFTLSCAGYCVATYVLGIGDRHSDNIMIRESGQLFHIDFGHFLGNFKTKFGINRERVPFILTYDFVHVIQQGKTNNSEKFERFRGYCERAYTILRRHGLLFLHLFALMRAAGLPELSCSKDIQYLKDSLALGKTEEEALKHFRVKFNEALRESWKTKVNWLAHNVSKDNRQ
To be noted: at 0.1 µM.

Experiment [17] addresses T3, Phosphatidylinositol 4,5-bisphosphate 3-kinase catalytic subunit delta isoform (Homo sapiens). The conditions noted are these: at 1 µM.
Experiment [18] has as its target Phosphatidylinositol 4-kinase beta (Homo sapiens) (UniProt Q9UBF8). To be noted: at 0.1 µM.
The target is the same in experiment [19]. To be noted: at 1 µM.
Experiment [20] concerns the target Sphingosine kinase 1 (Homo sapiens) (UniProt Q9NYA1). To be noted: at 0.1 µM.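 Also: mean percent inhibition of SPHK1 activity, measured within the GSK PKIS screening panel.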

SRSF protein kinase 3 (Homo sapiens), sequence (Q9UPE1 whole entry): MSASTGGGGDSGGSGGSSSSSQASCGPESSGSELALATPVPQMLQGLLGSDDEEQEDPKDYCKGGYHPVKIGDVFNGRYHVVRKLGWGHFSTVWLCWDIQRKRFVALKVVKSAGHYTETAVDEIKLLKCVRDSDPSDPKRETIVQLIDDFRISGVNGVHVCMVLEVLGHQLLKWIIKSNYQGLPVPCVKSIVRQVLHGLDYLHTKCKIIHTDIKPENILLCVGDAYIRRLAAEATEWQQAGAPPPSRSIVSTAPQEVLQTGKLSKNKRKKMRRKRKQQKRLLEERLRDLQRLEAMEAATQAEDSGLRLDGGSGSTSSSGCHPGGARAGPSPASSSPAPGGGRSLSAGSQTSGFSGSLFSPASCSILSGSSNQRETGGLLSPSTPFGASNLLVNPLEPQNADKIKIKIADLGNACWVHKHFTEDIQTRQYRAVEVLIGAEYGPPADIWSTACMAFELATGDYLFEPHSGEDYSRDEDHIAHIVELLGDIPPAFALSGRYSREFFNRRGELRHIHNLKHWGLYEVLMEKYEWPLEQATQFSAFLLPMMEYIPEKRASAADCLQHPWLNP
Phosphatidylinositol 4-kinase beta (Homo sapiens), sequence (Q9UBF8 2-816 limits assumed): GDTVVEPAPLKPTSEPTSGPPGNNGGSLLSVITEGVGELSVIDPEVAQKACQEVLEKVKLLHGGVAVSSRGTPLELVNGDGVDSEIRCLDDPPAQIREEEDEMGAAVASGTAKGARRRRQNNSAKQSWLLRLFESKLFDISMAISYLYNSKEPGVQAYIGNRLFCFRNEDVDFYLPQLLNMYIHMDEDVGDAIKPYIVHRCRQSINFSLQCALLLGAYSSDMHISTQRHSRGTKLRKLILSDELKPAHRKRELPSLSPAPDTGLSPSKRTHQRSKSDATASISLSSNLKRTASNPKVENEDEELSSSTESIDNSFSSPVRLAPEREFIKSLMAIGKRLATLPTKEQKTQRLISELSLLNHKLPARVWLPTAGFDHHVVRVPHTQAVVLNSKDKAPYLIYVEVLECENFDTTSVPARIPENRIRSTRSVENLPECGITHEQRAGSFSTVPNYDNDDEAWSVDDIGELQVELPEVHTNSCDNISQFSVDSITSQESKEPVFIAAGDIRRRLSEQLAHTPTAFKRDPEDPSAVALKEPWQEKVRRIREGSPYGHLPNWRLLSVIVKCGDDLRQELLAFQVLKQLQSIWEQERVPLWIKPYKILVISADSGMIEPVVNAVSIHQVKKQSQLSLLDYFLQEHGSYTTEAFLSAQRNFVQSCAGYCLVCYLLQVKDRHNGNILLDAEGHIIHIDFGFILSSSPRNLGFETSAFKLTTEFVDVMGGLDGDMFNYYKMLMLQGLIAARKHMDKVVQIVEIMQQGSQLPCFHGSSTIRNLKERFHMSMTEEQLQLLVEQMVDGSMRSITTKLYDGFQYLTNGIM
Phosphatidylinositol 4,5-bisphosphate 3-kinase catalytic subunit alpha isoform (Homo sapiens), sequence (P42336 whole entry, canonical isoform): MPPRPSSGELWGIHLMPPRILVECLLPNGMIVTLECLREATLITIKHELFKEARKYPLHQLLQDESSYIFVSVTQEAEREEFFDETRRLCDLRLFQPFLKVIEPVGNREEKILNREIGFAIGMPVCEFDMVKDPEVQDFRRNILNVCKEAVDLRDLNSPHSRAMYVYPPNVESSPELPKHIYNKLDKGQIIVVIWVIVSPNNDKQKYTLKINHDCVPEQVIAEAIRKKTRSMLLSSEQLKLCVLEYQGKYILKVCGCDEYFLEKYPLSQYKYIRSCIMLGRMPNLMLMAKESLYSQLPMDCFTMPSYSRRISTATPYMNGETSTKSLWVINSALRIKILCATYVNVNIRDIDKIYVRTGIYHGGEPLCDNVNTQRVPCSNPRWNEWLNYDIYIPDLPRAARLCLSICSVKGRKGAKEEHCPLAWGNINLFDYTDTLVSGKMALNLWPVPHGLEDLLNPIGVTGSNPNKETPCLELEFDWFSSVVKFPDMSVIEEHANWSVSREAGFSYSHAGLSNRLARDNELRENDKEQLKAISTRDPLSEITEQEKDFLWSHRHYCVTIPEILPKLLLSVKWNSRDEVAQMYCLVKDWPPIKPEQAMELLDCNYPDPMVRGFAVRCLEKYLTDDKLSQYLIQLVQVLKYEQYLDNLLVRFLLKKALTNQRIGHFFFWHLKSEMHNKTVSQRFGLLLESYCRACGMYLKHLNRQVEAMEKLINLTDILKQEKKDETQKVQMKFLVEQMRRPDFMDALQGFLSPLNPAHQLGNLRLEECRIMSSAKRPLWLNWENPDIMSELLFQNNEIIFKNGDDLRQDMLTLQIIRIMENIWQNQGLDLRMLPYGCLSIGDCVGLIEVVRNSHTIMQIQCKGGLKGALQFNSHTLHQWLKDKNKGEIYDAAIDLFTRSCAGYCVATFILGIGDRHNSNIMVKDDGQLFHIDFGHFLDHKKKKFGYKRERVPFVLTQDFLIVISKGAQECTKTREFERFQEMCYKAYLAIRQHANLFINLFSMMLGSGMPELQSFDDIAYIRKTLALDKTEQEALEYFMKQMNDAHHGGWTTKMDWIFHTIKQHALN
Mitogen-activated protein kinase 3 (Homo sapiens), sequence (P27361 whole entry): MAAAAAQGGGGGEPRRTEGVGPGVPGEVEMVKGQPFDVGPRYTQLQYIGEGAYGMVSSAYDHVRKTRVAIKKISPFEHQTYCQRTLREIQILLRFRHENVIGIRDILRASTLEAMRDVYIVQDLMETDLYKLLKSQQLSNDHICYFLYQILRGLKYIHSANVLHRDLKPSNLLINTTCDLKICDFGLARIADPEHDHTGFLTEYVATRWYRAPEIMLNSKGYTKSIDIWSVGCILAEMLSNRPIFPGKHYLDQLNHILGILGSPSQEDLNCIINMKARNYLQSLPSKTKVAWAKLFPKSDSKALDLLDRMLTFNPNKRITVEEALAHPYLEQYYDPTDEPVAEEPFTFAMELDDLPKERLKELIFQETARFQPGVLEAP
Sphingosine kinase 1 (Homo sapiens), sequence (Q9NYA1 whole entry): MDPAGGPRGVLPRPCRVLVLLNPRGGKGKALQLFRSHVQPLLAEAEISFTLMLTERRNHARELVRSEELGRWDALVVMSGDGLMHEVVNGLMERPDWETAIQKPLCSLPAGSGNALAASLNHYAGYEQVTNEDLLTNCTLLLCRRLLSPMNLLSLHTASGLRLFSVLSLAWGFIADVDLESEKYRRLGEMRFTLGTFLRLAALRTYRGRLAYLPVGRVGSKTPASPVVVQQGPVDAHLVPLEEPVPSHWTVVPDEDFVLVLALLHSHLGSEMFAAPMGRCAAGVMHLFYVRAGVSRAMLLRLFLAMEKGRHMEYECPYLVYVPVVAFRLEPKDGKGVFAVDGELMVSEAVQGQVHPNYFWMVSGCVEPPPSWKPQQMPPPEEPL

Consider `NS(=O)(=O)c1ccc(-c2ccc3c(NC(=O)C4CC4)n[nH]c3c2)cc1`, for which the inhibition in [1] was 1.36%; in experiment [2] it was 0.31%; in experiment [3], -1.45%; in experiment [4], 7.62%; in [5], 5.94%; in experiment [6] it was 2.34%. In addition, the inhibition is -1.13% in experiment [7]; 3.91% in experiment [8]; 5.02% in experiment [9]; 0.67% in experiment [10]; 0.58% in [11]; -1.31% in [12]. The inhibition is -2.21% in experiment [13]; 2.7% in [14]; 3.32% in experiment [15]; 3.34% in experiment [16]; 8.4% in experiment [17]; -0.87% in [18]. Further, the inhibition in [19] is -1.58%; in experiment [20], -2.63%.

Take `NS(=O)(=O)c1ccc(N/C=C2\C(=O)Nc3ccc4ncsc4c32)cc1`: the inhibition in experiment [1] is 15.3%; in experiment [2] it was -1.67%; in experiment [3] it was 0.72%; in experiment [4] it was 18.6%; in experiment [5], 23.4%; in experiment [6] it was 4.61%. Moreover, the inhibition was 15% in [7]; 4.52% in [8]; 4.84% in experiment [9]; 2.86% in [10]; 5.04% in experiment [11]; -3.49% in experiment [12]. The inhibition in experiment [13] was -2.8%; in experiment [14], 4.87%; in experiment [15], 7.04%; in experiment [16], 2.72%; in experiment [17], 12.7%; in [18], -2.13%. Further, the inhibition in experiment [19] worked out at 1.22%; in [20] it was 0.04%.

Consider `COc1cccc(-n2ncc3c(N/N=C/c4ccncc4)ncnc32)c1`, for which the inhibition is 7.65% in [1]; -0.94% in experiment [2]; 1.8% in experiment [3]; 9.43% in [4]; 16.4% in [5]; 4.02% in [6]. For the same compound, the inhibition in experiment [7] is 10.8%; in experiment [8], 7.88%; in [9], 43.3%; in experiment [10] it was 5.45%; in [11], 14.1%; in [12], -1.14%. Besides, the inhibition in experiment [13] was 4.65%; in experiment [14] it was 3.22%; in [15], 7.14%; in experiment [16] it was 2.66%; in experiment [17], 10%; in [18], -3.14%. For the same compound, the figures for the inhibition in experiment [19] and in experiment [20] were 1.7% and -0.71%, respectively.

For the compound `NC(=O)c1sc(-n2cnc3cc(C(F)(F)F)ccc32)cc1OCc1ccccc1Br`, the inhibition is 0.48% in experiment [1]; -3.47% in experiment [2]; 0.48% in experiment [3]; 1.34% in experiment [4]; 4.04% in experiment [5]; 4.23% in [6]. Further, the inhibition in experiment [7] is 4.66%; in experiment [8], 0.44%; in experiment [9] it was -0.68%; in [10], 1.27%; in [11], 1.86%; in experiment [12] it was -1.98%. In addition, the inhibition was -4.1% in experiment [13]; 0.07% in experiment [14]; 0.07% in experiment [15]; 0.65% in experiment [16]; 1.77% in experiment [17]; 0.77% in experiment [18]. The figures for the inhibition in experiment [19] and in experiment [20] were -3.13% and -0.24%, respectively.

Take `CCn1c(-c2nonc2N)nc2c(C#CC(C)(C)O)nc(O[C@@H](CN)c3ccccc3)cc21`: the inhibition was 0.99% in [1]; -2% in experiment [2]; -2.07% in experiment [3]; 1.44% in [4]; 1.33% in experiment [5]; -1.84% in [6]. Also, the inhibition is 2.96% in experiment [7]; 1.2% in [8]; 0.11% in experiment [9]; 1.29% in [10]; 0.23% in experiment [11]; -0.59% in experiment [12]. In addition, the inhibition in [13] was -3.25%; in [14], -0.44%; in experiment [15], 0.33%; in experiment [16], 2.44%; in experiment [17], 3.42%; in experiment [18], 6.5%. Also, the inhibition in [19] is 1.86%; in experiment [20], -1.08%.

In the case of `Cc1cc(-c2ccco2)cc(C)c1/C=C/c1cncc(-c2nn[nH]n2)c1`, the inhibition was 1.84% in experiment [1]; -1.41% in [2]; -1.53% in experiment [3]; 1.46% in experiment [4]; 1.43% in experiment [5]; 3.14% in [6]. The inhibition in experiment [7] was 3.31%; in experiment [8], 0.77%; in experiment [9], -1.04%; in experiment [10], 0.9%; in [11], 1.3%; in experiment [12] it was -0.96%. The inhibition is -1.7% in experiment [13]; -0.22% in experiment [14]; 6.64% in experiment [15]; 0.16% in experiment [16]; -1.23% in experiment [17]; -1.26% in experiment [18]. For the same compound, the inhibition was found to be 9.03% in [19] and 0.73% in experiment [20].

`COc1cc(C=NNc2ncnc3c2cnn3Cc2ccccc2)ccc1O`: the inhibition was -1.19% in experiment [1]; -1.86% in experiment [2]; -0.84% in experiment [3]; -2.19% in experiment [4]; -2.5% in experiment [5]; -3.2% in experiment [6]. The inhibition in [7] is -2.27%; in experiment [8] it was -0.79%; in experiment [9], -6.14%; in experiment [10] it was -2.53%; in [11] it was -3.29%; in experiment [12] it was 1.24%. The inhibition in [13] is 0.29%; in experiment [14], -4.02%; in experiment [15], -1.81%; in experiment [16], 3.47%; in experiment [17] it was 6.81%; in experiment [18], -1.09%. The inhibition in [19] came out at 2.84%; in experiment [20] it was 3.3%.
